Source: PubChem BioAssay
Calls of active or inactive are those of the source.

Columns and labels:
[1] = compound effects on lung adenocarcinoma cell viability – A549, calcein-AM fluorescence, 48 h, basal, profiling panel (AID 1162); conditions: higher = more signal
[2] = compound effects on differentiated 3T3-L1 adipocyte viability – cell-based, 3T3-L1 adipocytes, calcein-AM fluorescence, 48 h, basal, profiling panel (AID 1163); conditions: 3T3-L1 adipocytes viability, higher = more signal
[3] = compound effects on hepatocellular carcinoma cell viability – HepG2, calcein-AM fluorescence, 48 h, basal, profiling panel (AID 1164); conditions: higher = more signal
[4] = compound effects on multiple myeloma cell viability – MM1S, calcein-AM fluorescence, 48 h, basal, profiling panel (AID 1165); conditions: higher = more signal
[5] = calcein-AM signal in unstimulated myeloma cells – cell-based, calcein-AM fluorescence, 48 h, PK04 Diversity Set, profiling panel (AID 1166); conditions: RPMI8226 myeloma viability, higher = more signal;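 note: cells grown under basal conditions without added stimulus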
[6] = JC-1 mitochondrial signal, unstimulated HepG2 cells – cell-based, JC-1 fluorescence, 24 h, 100 nL compound, profiling panel (AID 1167); conditions: HepG2 mitochondrial potential, higher = more signal
[7] = JC-1 mitochondrial signal, unstimulated adipocytes – cell-based, JC-1 fluorescence, 3T3-L1 adipocytes, 24 h, 100 nL compound, profiling panel (AID 1168); conditions: JC-1 mitochondrial fluorescence, higher = more signal, called active from +8 up or from −8 down
[8] = JC-1 mitochondrial signal, unstimulated myeloma cells – cell-based, JC-1 fluorescence, RPMI8226, 24 h, 100 nL compound, profiling panel (AID 1169); conditions: JC-1 mitochondrial potential fluorescence, higher = more signal
[9] = JC-1 mitochondrial signal, unstimulated MM1S myeloma – cell-based, JC-1 fluorescence, 24 h, 100 nL compound, profiling panel (AID 1170); conditions: MM1S mitochondrial potential, higher = more signal
[10] = resazurin metabolic signal in A549 cells – cell-based, resazurin fluorescence, 24 h, PK04 Diversity Set, profiling panel (AID 1171); conditions: A549 viability, higher = more signal, called active from +8 up or from −8 down
Note: test concentration not given here.

Row | Structure (SMILES) | z-score [1] | z-score [2] | z-score [3] | z-score [4] | z-score [5] | z-score [6] | z-score [7] | z-score [8] | z-score [9] | z-score [10]
1 | O=C1O[C@@H](c2ccccc2)[C@@H](c2ccccc2)N2[C@@H](c3ccc(O)cc3)[C@]3(C(=O)Nc4ccc(C#CC5(O)CCCCCC5)cc43)[C@@H](C(=O)Nc3nc4ccccc4s3)[C@H]12 | 1.46 | 2.07 | 0.417 | -1.55 | -1.97 | -2.15 | -0.444 (inactive) | -0.567 | 0.159 | 1.2 (inactive)
2 | COCCOC(=O)N1C(=O)[C@@]2(c3cc(C#CC4=CCCCC4)ccc31)[C@H](c1ccc(O)cc1)N1[C@H](c3ccccc3)[C@H](c3ccccc3)OC(=O)[C@H]1[C@@H]2C(=O)N1CCCCCCC1 | 1.43 | 1.06 | 0.0785 | -0.278 | -0.641 | -0.926 | 1.37 (inactive) | -0.247 | 0.12 | 0.676 (inactive)
3 | CCCCO[C@H]1C[C@H]2C(Br)=C[C@@]1(CO)C(=O)[C@]21CO1 | 0.491 | 0.53 | -0.337 | -0.997 | -0.545 | 0.76 | 1.33 (inactive) | -1.12 | 0.149 | 0.6 (inactive)
4 | [N-]=[N+]=Nc1ccccc1C[C@@]1(C(=O)N2CCOCC2)N=C(c2ccc(OCCCO)cc2)O[C@@H]1c1ccccc1N=[N+]=[N-] | -0.71 | 0.271 | -1.19 | -3.45 | -4.53 | 0.925 | 1.98 (inactive) | -1.23 | -1.54 | -1.32 (inactive)
5 | Cc1ccc(N2C(=O)c3ccccc3[C@@H](C(=O)NCC(F)(F)F)[C@@H]2c2ccc(CO)cc2)nc1 | 0.312 | 0.603 | 0.471 | 0.0049 | 0.51 | 1.04 | 0.884 (inactive) | -0.223 | 0.0421 | 0.547 (inactive)
6 | C[C@@H]1C=CCC(=O)OC[C@H]2O[C@@H](C=C[C@@H]2O)[C@H](C)C=CCC(=O)OC[C@H]2O[C@H]1C=C[C@@H]2O | -0.883 | 1.15 | 0.158 | 0.631 | -1.99 | 0.885 | 0.902 (inactive) | -0.744 | 0.92 | -0.573 (inactive)
7 | COCCOC(=O)N1C(=O)[C@@]2(c3cc(C#CCNC(N)=O)ccc31)[C@H](c1ccccc1OCCO)N1[C@H](c3ccccc3)[C@H](c3ccccc3)OC(=O)[C@H]1[C@@H]2C(=O)NC[C@H](O)c1ccccc1 | -0.991 | -0.574 | 0.0681 | -0.344 | 0.941 | -1.64 | 0.392 (inactive) | -0.305 | -0.803 | 0.868 (inactive)
8 | O=C1C[C@@](C(=O)NC2CC2)(c2ccc([N+](=O)[O-])cc2)[C@@H](c2ccc(CO)cc2I)N1CC12CC3CC(CC(C3)C1)C2 | -2.31 | -0.375 | -5.04 | -3.83 | -4.33 | -2.32 | -0.869 (inactive) | -1.02 | -2.4 | -3.35 (inactive)
9 | COc1cc2c(cc1OC)CN(C(=O)[C@@H]1[C@H]3C(=O)O[C@H](c4ccccc4)[C@H](c4ccccc4)N3[C@H](c3ccccc3OCCO)[C@@]13C(=O)Nc1ccccc13)CC2 | -0.225 | 1.85 | -0.174 | -0.998 | -0.622 | 0.648 | 3.09 (inactive) | -0.509 | 0.0343 | 0.872 (inactive)
10 | COc1ccc(C(O)C2C=CC3C(=O)N(C)C(=O)C3N2N2CCCCC2)cc1OCc1ccccc1 (stereo not given) | 0.138 | -0.393 | -0.888 | -0.25 | 0.0629 | -1.8 | -0.693 (inactive) | -0.813 | 0.536 | 2.31 (inactive)
11 | COCCOC(=O)N1C(=O)[C@@]2(c3cc(C#CC4(O)CCCCCC4)ccc31)[C@H](C(=O)N1CCCCCCC1)[C@H]1C(=O)O[C@H](c3ccccc3)[C@H](c3ccccc3)N1[C@@H]2c1ccc(O)cc1 | -0.475 | 2.45 | -0.0416 | -0.747 | -0.733 | -0.355 | 1.16 (inactive) | -0.861 | -0.219 | 0.627 (inactive)
12 | CC(=O)NCCCC[C@@H]1NC(=O)[C@H]2C[C@@H](C(=O)NCCCCCCN(C)C)[C@@H](c3cccc(OCCO)c3)N2C1=O | 0.214 | 0.509 | 0.344 | 0.27 | 0.079 | -0.0861 | -0.308 (inactive) | -0.125 | -0.376 | -0.739 (inactive)
13 | O=C1c2ccccc2[C@](Cc2ccccc2I)(C(=O)NCC(F)(F)F)[C@H](c2ccc(CO)cc2)N1Cc1ccccc1C(F)(F)F | 0.187 | 1.31 | -0.529 | -2.72 | -2.27 | 0.535 | -0.225 (inactive) | -0.248 | 0.415 | 1.32 (inactive)
14 | COc1ccc(-c2cc3c(c(-c4ccccc4)n2)[Si](C(C)C)(C(C)C)O[C@H]3c2ccccc2)cn1 | 0.705 | -0.263 | 0.674 | -1.48 | -1.85 | -1.57 | -0.739 (inactive) | -0.707 | -0.225 | 1.51 (inactive)
